Data published in PubChem BioAssay AID1159580 (chemical genetic matrix, 2015).
Hit rate of the full screen: of about 5,500 compounds, about 2,000 (36%) were called active. Another 18% or so got no clear call; they are omitted. Cut-off read from the data, not from the text of the source: active = normalized growth mostly below about 0.91 (no sharp cut-off); inconclusive = no clear call, values can overlap the other calls; inactive = mostly above about 0.92. This is one part of the list.

Experiment: chemical genetic growth profiling, strain panel (AID 1159580);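 note: tested at 20 µM; growth read once vehicle control cultures reached saturation at 30 °C; 1 = growth at the plate median or of vehicle wells; lower values mean less growth of the strain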
Details: S. cerevisiae deletion strains, growth OD

Measured: normalized growth

CNNC
inactive: locus YAL013W, strain DEP1, active compounds read low 1.01 | locus YAL021C, strain ccr4, active compounds read low 1.01 | locus YAL026C, strain drs2, active compounds read low 1.02 | locus YAL030W, strain snc1, active compounds read low 1.02 | locus YBL061C, strain skt5, active compounds read low 1 | locus YBR009C, strain hhf1, active compounds read low 1.01 | locus YBR021W, strain FUR4, active compounds read low 1.04 | locus YBR023C, strain chs3, active compounds read low 1 | locus YBR171W, strain sec66, active compounds read low 0.995 | locus YBR229C, strain ROT2, active compounds read low 1.01 | locus YBR231C, strain swc5, active compounds read low 1.01 | locus YBR279W, strain paf1, active compounds read low 1.02 | locus YCL011C, strain gbp2, active compounds read low 1.01 | locus YCL016C, strain dcc1, active compounds read low 1.04 | locus YCL029C, strain bik1, active compounds read low 1.01 | locus YCL069W, strain vba3, active compounds read low 1.01 | locus YCR088W, strain abp1, active compounds read low 1.01 | locus YDL005C, strain med2, active compounds read low 0.987 | locus YDL035C, strain GPR1, active compounds read low 1.02 | locus YDL040C, strain nat1, active compounds read low 1 | locus YDL074C, strain BRE1, active compounds read low 1.07 | locus YDL101C, strain DUN1, active compounds read low 1.03 | locus YDL134C, strain PPH21, active compounds read low 1.02 | locus YDL185W, strain tfp1, active compounds read low 1.01 | locus YDL192W, strain arf1, active compounds read low 0.995 | locus YDR001C, strain nth1, active compounds read low 1.02 | locus YDR069C, strain doa4, active compounds read low 1.02 | locus YDR101C, strain arx1, active compounds read low 0.989 | locus YDR137W, strain rgp1, active compounds read low 1.04 | locus YDR150W, strain NUM1, active compounds read low 1 | locus YDR159W, strain sac3, active compounds read low 0.991 | locus YDR162C, strain NBP2, active compounds read low 1.03 | locus YDR195W, strain ref2 0.981 | locus YDR297W, strain sur2, active compounds read low 1 | locus YDR318W, strain mcm21, active compounds read low 0.997 | locus YDR334W, strain swr1, active compounds read low 1.01 | locus YDR335W, strain msn5, active compounds read low 1.01 | locus YDR388W, active compounds read low 0.994 | locus YDR392W, strain spt3, active compounds read low 1.01 | locus YDR502C, strain sam2, active compounds read low 1.01 | locus YEL003W, strain gim4, active compounds read low 1.01 | locus YEL037C, strain rad23, active compounds read low 1.02 | locus YEL061C, strain CIN8 (second series), active compounds read low 1.01 | locus YEL061C, strain CIN8, active compounds read low 1.01 | locus YER015W, strain faa2, active compounds read low 1.01 | locus YER016W, strain bim1, active compounds read low 1.01 | locus YER110C, active compounds read low 0.996 | locus YER111C, strain swi4, active compounds read low 1 | locus YER155C, strain BEM2 (second series), active compounds read low 1.04 | locus YER155C, strain BEM2, active compounds read low 1.03 | locus YER167W, strain BCK2, active compounds read low 1.02 | locus YFR010W, strain ubp6, active compounds read low 0.993 | locus YGL078C, strain dbp3, active compounds read low 1 | locus YGL086W, strain mad1, active compounds read low 1.01 | locus YGL167C, strain pmr1, active compounds read low 0.998 | locus YGL173C, strain kem1, active compounds read low 0.987 | locus YGL227W, strain vid30, active compounds read low 1.01 | locus YGL240W, strain doc1, active compounds read low 0.995 | locus YGL248W, strain PDE1, active compounds read low 1.02 | locus YGL253W, strain hxk2, active compounds read low 1 | locus YGR078C, strain PAC10, active compounds read low 1.04 | locus YGR135W, strain pre9, active compounds read low 1.01 | locus YGR229C, strain SMI1, active compounds read low 1.02 | locus YGR252W, strain gcn5, active compounds read low 0.955 | locus YHR013C, strain ard1, active compounds read low 1.02 | locus YHR027C, strain rpn1, active compounds read low 1.02 | locus YHR030C, strain SLT2, active compounds read low 1.02 | locus YHR079C, strain IRE1 (second series), active compounds read low 1 | locus YHR094C, strain hxt1, active compounds read low 0.998 | locus YHR129C, strain ARP1, active compounds read low 1.02 | locus YHR142W, strain chs7, active compounds read low 1.04 | locus YHR200W, strain rpn10, active compounds read low 1 | locus YIL066C, strain RNR3, active compounds read low 1.01 | locus YIL073C, strain SPO22, active compounds read low 0.998 | locus YIL125W, strain kgd1, active compounds read low 0.99 | locus YIR030C, strain dcg1, active compounds read low 1.01 | locus YJL092W, strain hpr5, active compounds read low 1.03 | locus YJL095W, strain BCK1 (second series), active compounds read low 1.01 | locus YJL095W, strain BCK1, active compounds read low 1.05 | locus YJL115W, strain asf1, active compounds read low 0.994 | locus YJL129C, strain trk1, active compounds read low 1.01 | locus YJL134W, strain LCB3, active compounds read low 1.02 | locus YJL154C, strain vps35, active compounds read low 1.02 | locus YJL164C, strain tpk1, active compounds read low 0.996 | locus YJL166W, strain qcr8, active compounds read low 0.997 | locus YJL168C, strain set2, active compounds read low 1 | locus YJL187C, strain SWE1 (second series), active compounds read low 1.02 | locus YJR043C, strain POL32, active compounds read low 0.998
